# Test results as given in PubChem BioAssay (Tox21).
# The source made the active and inactive calls. A call without a number means that no potency is given here. Calls follow the shape of the dose curve; as a rule, active = well fitted activation curve with a large enough effect in the repeat runs; inconclusive = weak or mixed curves; inactive = flat fitted curve, though single readings scatter.
# Target: KiSS-1 receptor (Homo sapiens) (UniProt Q969F8)
# Assay: Human kisspeptin (KISS1R) small molecule agonists, calcium flux assay in KISS1R-HEK293 cells (AID 1920064)
# Details: KISS1R-HEK293, calcium flux fluorescence, agonist; series mostly up to 76.8 µM
# Excerpt: National Center for Advancing Translational Sciences [NCATS]
# Division of Preclinical Innovation [DPI]
# U.S. Environmental Protection Agency [EPA]
# National Institutes of Environmental Health Sciences [NIEHS]
# National Toxicology Program [NTP]
# U.S. Food and Drug Administration [FDA]
# Kisspeptin and its receptor KISS1R play key roles in mammalian reproduction due to their involvement in the onset of puberty and control of the hypothalamic-pituitary-gonadal axis such as regulates GnRH release from the hypothalamus. The kisspeptin/KISS1R system also plays a direct role in peripheral organs (including the ovary, testis, uterus, and placenta) and is implicated in reproductive diseases such as miscarriage and polycystic ovary syndrome (PCOS). Abnormal KISS1R activity is associated with abnormal puberty, infertility, endometriosis, and hormone-dependent tumors. The KISS1 receptor (KISS1R, also called GPR54), a G-protein-coupled receptor (GPCR), acts (through phospholipase C) to increase intracellular inositol trisphosphate and then release intracellular calcium stores. Cell-based KISS1R-HEK293 assay is using HEK293 cells that have been genetically engineered to express the human KISS1R, which activity can be measured by calcium signaling. A compound/drug can activate (agonist) KISS1R that can be monitored by levels of intracellular calcium.
# KISS1R-HEK293 cells developed by Codex Corp contain human KISS1R gene, which was stably integrated into HEK 293 cells. The compound activation can be detected by fluorescence intensity via calcium flux assay. This cell line has been used to screen the Tox21 10K compound library to identify agonists of KISS1R.
# KISS1R-Hek293 cells were dispensed at 1500 cells/4uL/well in 1536-well black wall/clear bottom plates using a multidrop dispenser. After the assay plates were incubated at a 37 C/5% CO2 incubator for 18 hours, 4 microL of Calcium Dye Solution was added to each well. The plates were incubated at 37 C for 1 hour. And then 23 nL of compounds dissolved in DMSO, positive controls, or DMSO only was transferred to the assay plate by a pin tool station. The fluorescence intensity in the plates was measured using FDSS 7000EX kinetic plate reader with a filter set of Ex/Em=480/540 for 3 min at 1 sec intervals. Each test compound was measured at 15 concentrations and in triplicates.
# Sequence of KiSS-1 receptor (Homo sapiens) (Q969F8 whole entry, looked up): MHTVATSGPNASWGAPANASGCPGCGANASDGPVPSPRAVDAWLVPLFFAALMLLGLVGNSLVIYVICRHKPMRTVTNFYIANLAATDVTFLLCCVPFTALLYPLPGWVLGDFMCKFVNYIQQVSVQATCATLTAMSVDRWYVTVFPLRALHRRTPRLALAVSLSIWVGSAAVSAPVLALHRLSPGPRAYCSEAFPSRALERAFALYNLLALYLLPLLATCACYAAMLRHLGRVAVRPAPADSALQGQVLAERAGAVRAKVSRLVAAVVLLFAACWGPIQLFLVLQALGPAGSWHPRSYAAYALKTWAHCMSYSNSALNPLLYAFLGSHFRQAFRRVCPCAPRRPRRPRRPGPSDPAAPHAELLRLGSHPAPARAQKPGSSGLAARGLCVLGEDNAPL
row,SMILES,Potency
1,CCC(=O)OC/C=C/c1ccccc1,inactive
2,Clc1ccc(Cl)c(Cl)c1Cl,inactive
3,CC(C)=CCCC(C)CCO (stereo not given),inactive
4,CC1=C(/C=C/C(C)=C/C=C/C(C)=C/C(=O)Nc2ccc(O)cc2)C(C)(C)CCC1,inactive
5,OC(Cn1cncn1)(Cn1cncn1)c1ccc(F)cc1F,inactive
6,CC(=O)/C=C/C1=C(C)CCCC1(C)C,inactive
7,CCCCCCCCCCCCCC(=O)OC(C)C,inactive
8,NNCCc1ccccc1,inactive
9,CCNc1cccc(C)c1,inactive
10,CCCCCCCC(=O)OCC(COC(=O)CCCCCCC)OC(=O)CCCCCCC,inactive
11,C1CCCNCC1,inactive
12,O=C(O)CCCC[C@@H]1SC[C@@H]2NC(=O)N[C@@H]21,inactive
13,CCCC(CCC)C(=O)O,inactive
14,O=c1n(CC2CO2)c(=O)n(CC2CO2)c(=O)n1CC1CO1 (stereo not given),inactive
15,Cc1ccc(C(C)C)cc1,inactive
16,C=C(C)C1CC=C(C)CC1 (stereo not given),inactive
17,c1ccc2cc3c(ccc4ccccc43)cc2c1,inactive
18,CCCCCCCCCCC=CC1CC(=O)OC1=O (stereo not given),inactive
19,CCCCCC(N)=O,inactive
20,c1ccc2c(c1)Cc1ccccc1-2,inactive

row,SMILES,Potency
1,O=C1c2c(O)cccc2Cc2cccc(O)c21,inactive
2,CC(C)C(=O)Nc1ccc([N+](=O)[O-])c(C(F)(F)F)c1,inactive
3,OC[C@@H](O)[C@@H](O[C@@H]1O[C@H](CO)[C@H](O)[C@H](O)[C@H]1O)[C@H](O)[C@@H](O)CO,inactive
4,NC(N)=O,inactive
5,O=c1cc[nH]c(=S)[nH]1,inactive
6,[O-]/[N+](=N\O)c1ccccc1,inactive
7,Cc1noc(NS(=O)(=O)c2ccc(N)cc2)c1C,inactive
8,O=c1oc(=O)c2cc3c(=O)oc(=O)c3cc12,inactive
9,COc1ccc(CN(CCN(C)C)c2ccccn2)cc1,inactive
10,CC/C=C(\C(=O)N[C@@H]1C(=O)N2C(C(=O)OCOC(=O)C(C)(C)C)=C(COC(N)=O)CS[C@H]12)c1csc(N)n1,inactive
11,C=CC(C)(CCC=C(C)C)OC(C)=O (stereo not given),inactive
12,CCNC(=S)NCC,inactive
13,CCCCOC(=O)CCCCCCCCC(=O)OCCCC,inactive
14,Clc1ccc(Sc2cc(Cl)c(Cl)cc2Cl)cc1,inactive
15,O=C1NS(=O)(=O)c2ccccc21,inactive
16,O=C(/C=C/C=C/c1ccc2c(c1)OCO2)N1CCCCC1,inactive
17,C/C=C(C)/C=C/C=C(C)C,inactive
18,CCCCCCCCCCCCO,inactive
19,O=[N+]([O-])c1cccc(Cl)c1,inactive
20,C#C[C@]1(O)CC[C@H]2[C@@H]3CCc4cc(OC)ccc4[C@H]3CC[C@@]21C,inactive
